Here are results for 40 compounds from PubChem BioAssay (Tox21).

Records with an inconclusive call do not appear. The source made the active and inactive calls. Calls follow the shape of the dose curve; as a rule, active = well fitted inhibition curve with a large enough effect in the repeat runs; inconclusive = weak or mixed curves, or effect the other way; inactive = no such curve, though single readings can be large or run the other way.
% is scaled to controls: 0 for no effect and ±100 for the full control effect.

The assay deals with Nuclear receptor ROR-gamma (Homo sapiens) (UniProt P51449). Briefly: qHTS assay to identify small molecule antagonists of the retinoid-related orphan receptor gamma (ROR-gamma) signaling pathway (AID 1159521; also: top concentration of the series differs between compounds; nearly all actives have a fitted effect of over 50% in size). The settings on record: Tet-on RORgamma CHO cells, RORE-luciferase, 16 h; series mostly up to 92.4 µM; activity change, negative = inhibition: at the top concentration. The text has this: U.S. Tox21 Program National Center for Advancing Translational Sciences [NCATS] NIH Chemical Genomics Center [NCGC] U.S. Environmental Protection Agency [EPA] National Institutes of Environmental Health Sciences [NIEHS] National Toxicology Program [NTP] U.S. Food and Drug Administration [FDA] Tox21 Assay Overview: Nuclear steroid hormone receptors are involved in many biological processes including inflammatory responses, cell proliferation, and apoptosis. Environmental factors or compounds disrupting these nuclear receptor pathways and gene expression may promote susceptibility to immunotoxicants and autoimmune diseases. One important group of these expression factors are the retinoid-related orphan receptors. To assess compounds that may interfere with the retinoid-related orphan receptor gamma (ROR-gamma) transcription factor, a cell-based luciferase assay was used. The CHO cell-based assay utilizes a TET-inducible ROR expression factor and ROR response element-LUC reporter gene. Reporter gene activity was induced using Doxycycline Hyclate and measured after 16 hr incubation. Tet-on ROR gamma CHO cells were used to screen against the Tox21 10K compound library for ROR gamma antagonists by quantification of decreased reporter gene activity in terms of decreased luminescence.
Tox21 Assay Protocol Summary: Tet-on ROR gamma CHO cells were dispensed at 1,000 cells in 4 uL of culture medium per well into white wall/solid bottom 1536-well plates using a Multidrop Combi (Thermo Scientific, Waltham, MA) dispenser. Following incubation at 37 C and 5% CO2 for 4 hr, 23 nL of compounds dissolved in DMSO, positive controls or DMSO only were transferred by a Pintool station (Kalypsys, San Diego, CA) and after 2 hr incubation at 37 C, one ul of 1 uM (final concentration) of Doxycycline Hyclate was added to all the wells by using a Flying Reagent Dispenser (FRD) (Aurora Discovery, San Diego, CA). After 16 hr incubation at 37 C and 5% CO2, 5 uL of ONE-Glo reagent (Promega Corporation, Madison, WI) was added to each assay plate using FRD. After 30 min incubation at room temperature, luminescence was quantified on a ViewLux plate reader (Perkin Elmer, Waltham, MA).
On to `O=C(O)c1ccncc1`, for which the “activity change, negative = inhibition” value is -25.4% (inactive).

As to `CC1(C)CC(O)CC(C)(C)N1[O]`, the “activity change, negative = inhibition” value was 2.86% (inactive).

With `COc1ccc(C(=O)c2ccc(C)cc2)c(O)c1`, the “activity change, negative = inhibition” value is 53.7% (inactive).

Turning to `CCC[Si](OC)(OC)OC`, the “activity change, negative = inhibition” value is 0.805% (inactive).

As to `CCCCOC(=O)CC#N`, the “activity change, negative = inhibition” value was -4.42% (inactive).

In the case of `Sc1nc(S)nc(S)n1`, the “activity change, negative = inhibition” value was -10.9% [at 42.5 µM] (inactive).

As to `CCOC(=O)CC(O)(CC(=O)OCC)C(=O)OCC`, the “activity change, negative = inhibition” value is -6.24% (inactive).

Regarding `O=C(Cl)c1cc(Cl)cc(Cl)c1`, the “activity change, negative = inhibition” value is -15% (inactive).

Consider `CC(=O)c1cccnc1`, for which the “activity change, negative = inhibition” value was -14.6% (inactive).

Regarding `CC(C)Cc1nccs1`, the “activity change, negative = inhibition” value is -1.36% (inactive).

`N#CCCCC(C#N)CCC#N` (stereo not given): the “activity change, negative = inhibition” value is 14.2% (inactive).

Regarding `Cc1cc(SC2=C(O)C[C@@](CCc3ccc(N)cc3)(C(C)C)OC2=O)c(C(C)(C)C)cc1CO`, the “activity change, negative = inhibition” value was -4.82% (inactive).

For `CC(CN=Cc1ccccc1O)N=Cc1ccccc1O` (stereo not given), the “activity change, negative = inhibition” value was 8.77% (inactive).

For `C[Si](C)(C)O[Si](C)(C)O[Si](C)(C)C`, the “activity change, negative = inhibition” value is 18.7% (inactive).

Regarding `Cc1cc(C)n(CO)n1`, the “activity change, negative = inhibition” value was 0.053% (inactive).

For the compound `CCCCC(CC)COCCC#N` (stereo not given), the “activity change, negative = inhibition” value was 10.3% (inactive).

As for `Nc1cccc2c(=O)[nH][nH]c(=O)c12`, the “activity change, negative = inhibition” value was 12.7% (inactive).

`O=c1c2ccccc2oc2ccccc12`: the “activity change, negative = inhibition” value was 66.4% (inactive).

`c1ccc(CCNc2nc(-c3ccccc3)cs2)cc1`: the “activity change, negative = inhibition” value was 89.4% [at 42.5 µM] (inactive).

Turning to `CC(C)=CCC/C(C)=C/C=N/O`, the “activity change, negative = inhibition” value is 0.779% (inactive).

Take `CO[C@@H]1COCC[C@@H]1N[C@@H]1CC[C@@](C(=O)N2CCc3ncc(C(F)(F)F)cc3C2)(C(C)C)C1`: the “activity change, negative = inhibition” value is 12.7% (inactive).

For the compound `Cc1nc(C)c(C)nc1C`, the “activity change, negative = inhibition” value was 0.629% (inactive).

For the compound `Cc1nc2sccn2c(=O)c1CCN1CCC(=C(c2ccc(F)cc2)c2ccc(F)cc2)CC1`, the “activity change, negative = inhibition” value was -12.7% [at 42.5 µM] (inactive).

For the compound `O=C(O)COCC(=O)O`, the “activity change, negative = inhibition” value was 9.22% (inactive).

For the compound `CC(=O)c1ccc(Cl)c(Cl)c1Cl`, the “activity change, negative = inhibition” value was -0.566% (inactive).

On to `CCCCOc1ccc(N)cc1`, for which the “activity change, negative = inhibition” value is 49.8% (inactive).

Regarding `COc1ccc(CN(CCN(C)C)c2ncccn2)cc1`, the “activity change, negative = inhibition” value was 5.9% [at 42.5 µM] (inactive).

Consider `O=C(NC1CCN(CCc2c[nH]c3ccccc23)CC1)c1ccccc1`, for which the “activity change, negative = inhibition” value was -5.38% [at 42.5 µM] (inactive).

Turning to `CCCCCCCCS`, the “activity change, negative = inhibition” value was 6.66% (inactive).

Turning to `CC(COc1ccccc1)NC(C)C(O)c1ccc(O)cc1` (stereo not given), the “activity change, negative = inhibition” value is 8.32% [at 42.5 µM] (inactive).

For `CCC(C)CCCC(C)(C)O` (stereo not given), the “activity change, negative = inhibition” value was 5.99% (inactive).

`Nc1ccc(F)cc1F`: the “activity change, negative = inhibition” value was 12.2% (inactive).

In the case of `CCc1c(C)[nH]c2c1C(=O)C(CN1CCOCC1)CC2` (stereo not given), the “activity change, negative = inhibition” value was 9.2% [at 42.5 µM] (inactive).

Take `O=C(Nc1ccccc1)c1cc([N+](=O)[O-])ccc1Cl`: the “activity change, negative = inhibition” value was -28.2% (inactive).

Turning to `O=C(O)c1ccc(O)c(O)c1`, the “activity change, negative = inhibition” value was -6.91% (inactive).

For the compound `Nc1ncnc2c1ncn2[C@@H]1O[C@H](CO)[C@@H](O)[C@H]1O`, the “activity change, negative = inhibition” value was -17.7% [at 42.5 µM] (inactive).

For `C[C@H](CN1CCCC1)C(=O)c1ccc(C(F)(F)F)cc1`, the “activity change, negative = inhibition” value was 16.8% [at 42.5 µM] (inactive).

On to `C=CC(C)CCC=C(C)C` (stereo not given), for which the “activity change, negative = inhibition” value was 13.3% (inactive).

Take `CC(C)(C)c1ccc(CCC=O)cc1`: the “activity change, negative = inhibition” value was 2.22% (inactive).

Consider `CCCN(C1CCN(C(=O)C2CCNCC2)CC1)[C@@H]1CCc2ccc(OC)cc2C1`, for which the “activity change, negative = inhibition” value was -10.6% (inactive).
